Experimental data: PubChem BioAssay (Tox21)
Results filed as inconclusive are left out. Active and inactive are the calls of the source. Unless noted, the call rests on the fitted dose curve; in most records, active means well fitted curve in the direction sought with a large enough effect in the repeat runs; inconclusive means weak or mixed curves; inactive means no such curve, though single readings can be large; an effect the other way counts as inactive or inconclusive.

Legend:
[1] = qHTS assay to identify small molecule agonists of the hypoxia (HIF-1) signaling pathway - cell viability counter screen (AID 1224844; calls by dose curve; further: on the % scale 0 is the no-effect control and ±100 the full control effect; nearly all actives have a fitted effect of over 50% in size)
Procedure, shortened: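 HRE-bla ME-180 cells, 2,000/well in 0.5% dialyzed FBS medium, treated 17 h at 37C with compounds. Viability read in the same wells as the bla reporter, by CellTiter-Glo luminescence after 30 min at room temperature.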

[2] = qHTS assay to identify small molecule agonists of the hypoxia (HIF-1) signaling pathway (AID 1224846; active means well fitted activation curve with a large enough effect in the signal ratio in the repeat runs, not every such curve was filed as active; the % refers to the signal ratio; further: on the % scale 0 is the no-effect control and ±100 the full control effect)
Procedure, shortened: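 HRE-bla ME-180 beta-lactamase reporter cells in medium with 0.5% dialyzed FBS, pre-incubated 5 h then exposed to compounds 17 h at 37C, 5% CO2; reporter induction read with CCF4-AM FRET substrate.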

[3] = qHTS assay to identify small molecule antagonists of the estrogen related receptor (ERR) signaling pathway from Tox21 library (AID 1224848); further: on the % scale 0 is the no-effect control and ±100 the full control effect; nearly all actives have a fitted effect of over 50% in size
Procedure, shortened: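 Reading was by luminescence 30 min after ONE-Glo addition. Before that, ERR cells at 2,000 per well had rested 6 h at 37 C/5% CO2 and then received pin-tooled compounds in DMSO for 18 h at 37 C.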

[4] = qHTS assay to identify small molecule agonists of the estrogen related receptor (ERR) signaling pathway from Tox21 library (AID 1224849; calls by dose curve; further: on the % scale 0 is the no-effect control and ±100 the full control effect; nearly all actives have a fitted effect of over 15% in size); conditions: ERR reporter cell line, ONE-Glo luciferase, 18 h; at 92.4 µM (top of the series)
Procedure, shortened: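 ERR reporter cells (NTP line) pre-incubated 6 hours at 37 C, then exposed to compounds for 18 hours at 37 C. ONE-Glo luciferase luminescence was read after 30 minutes at room temperature.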

[5] = qHTS RealTime-Glo MT Cell Viability Assay in HepG2 cells - 24 hour (AID 1224867); further: nearly all actives have a fitted effect of over 50% in size; further: potency means the concentration at half of the fitted maximal effect; on activity change, negative = cytotoxicity: on the % scale 0 is the no-effect control and ±100 the full control effect
Procedure, shortened: (§1)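 HepG2 cells (600/well) were dispensed with RealTime-Glo reagents, incubated 5 h at 37 °C, then treated with compounds in DMSO for up to 40 h. Nonlytic NanoLuc luminescence reflecting viable cells was read at each stated time point.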

[6] = A CellTox Green Cytotoxicity Assay to monitor cytotoxicity in HEK293 cells - 0 hour (AID 1224869); further: nearly all actives have a fitted effect of over 50% in size; further: potency means the concentration at half of the fitted maximal effect; on Cytotoxicity: on the % scale 0 is the no-effect control and ±100 the full control effect
Procedure, shortened: (§2)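 HEK293 cells, 600/well, were preincubated 5 hours and then exposed to compounds at 37 C for up to 40 hours. A cell-impermeant cyanine dye staining dead-cell DNA was read by fluorescence at 0, 8, 16, 24, 32 and 40 h time points.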

[7] = qHTS RealTime-Glo MT Cell Viability Assay in HepG2 cells - 40 hour (AID 1224870); further: nearly all actives have a fitted effect of over 50% in size; further: potency means the concentration at half of the fitted maximal effect
Procedure, shortened: (§3)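 Real-time viability: cells seeded at 600 per well together with NanoLuc and cell-permeant prosubstrate, compounds added after 5 h incubation. Luminescence tracked at 0, 8, 16, 24, 32 and 40 h of exposure.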

[8] = qHTS RealTime-Glo MT Cell Viability Assay in HEK293 cells - 16 hour (AID 1224872); further: nearly all actives have a fitted effect of over 50% in size; further: potency means the concentration at half of the fitted maximal effect
Procedure, shortened: (§4)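 HEK293 cells seeded with NanoLuc/prosubstrate reagent, rested 5 h at 37 C, then dosed and kept at 37 C up to 40 h. Nonlytic real-time luminescence from viable cells read at 0, 8, 16, 24, 32 and 40 h.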

[9] = qHTS RealTime-Glo MT Cell Viability Assay in HepG2 cells - 8 hour (AID 1224873); further: on the % scale 0 is the no-effect control and ±100 the full control effect; nearly all actives have a fitted effect of over 55% in size
Procedure, shortened: as §3

[10] = qHTS RealTime-Glo MT Cell Viability Assay in HEK293 cells - 40 hour (AID 1224874); conditions: RealTime-Glo luminescence; max response: active compounds read low; further: nearly all actives have a fitted effect of over 50% in size; further: potency means the concentration at half of the fitted maximal effect
Procedure, shortened: (§5)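 600 cells/well were plated with the nonlytic NanoLuc/prosubstrate reagent, pre-incubated 5 h, then given 23 nL of compound in DMSO. Incubation at 37 C for 40 h, with luminescence from viable-cell-reduced substrate read repeatedly from 0 h.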

[11] = A CellTox Green Cytotoxicity Assay to monitor cytotoxicity in HEK293 cells - 24 hour (AID 1224875); further: nearly all actives have a fitted effect of over 45% in size; further: potency means the concentration at half of the fitted maximal effect
Procedure, shortened: as §2

[12] = A CellTox Green Cytotoxicity Assay to monitor cytotoxicity in HepG2 cells - 16 hour (AID 1224876); further: nearly all actives have a fitted effect of over 45% in size; further: potency means the concentration at half of the fitted maximal effect
Procedure, shortened: (§6)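 HepG2 cells, 600/well, preincubated 5 h with CellTox Green dye, then exposed to Tox21 compounds in DMSO at 37 C for up to 40 h. Dead-cell DNA fluorescence read at the indicated time point.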

[13] = qHTS RealTime-Glo MT Cell Viability Assay in HepG2 cells - 32 hour (AID 1224877); further: nearly all actives have a fitted effect of over 55% in size; further: potency means the concentration at half of the fitted maximal effect
Procedure, shortened: as §1

[14] = A CellTox Green Cytotoxicity Assay to monitor cytotoxicity in HepG2 cells - 24 hour (AID 1224878); further: nearly all actives have a fitted effect of over 45% in size; further: potency means the concentration at half of the fitted maximal effect
Procedure, shortened: as §6

[15] = A CellTox Green Cytotoxicity Assay to monitor cytotoxicity in HepG2 cells - 40 hour (AID 1224879); further: nearly all actives have a fitted effect of over 40% in size; further: potency means the concentration at half of the fitted maximal effect
Procedure, shortened: as §6

[16] = qHTS RealTime-Glo MT Cell Viability Assay in HEK293 cells - 0 hour (AID 1224880); further: top concentration of the series differs between compounds; on the % scale 0 is the no-effect control and ±100 the full control effect; nearly all actives have a fitted effect of over 45% in size
Procedure, shortened: as §5

[17] = qHTS assay to identify small molecule agonists of H2AX - cell viability counter screen (AID 1224847; calls by dose curve; further: nearly all actives have a fitted effect of over 30% in size; further: potency means the concentration at half of the fitted maximal effect)
Procedure, shortened: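 Cytotoxicity counter screen in wild-type CHO-K1 cells: a 3 hr compound treatment at 37C across 15 concentrations, followed by CellTiter-Glo luminescence to gauge viable cells.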

[18] = qHTS RealTime-Glo MT Cell Viability Assay in HEK293 cells - 32 hour (AID 1224868)
Procedure, shortened: as §4

[19] = A CellTox Green Cytotoxicity Assay to monitor cytotoxicity in HEK293 cells - 40 hour (AID 1224871); further: nearly all actives have a fitted effect of over 45% in size; further: potency means the concentration at half of the fitted maximal effect
Procedure, shortened: as §2

[20] = qHTS assay to identify small molecule agonists of H2AX (AID 1224845; active means well fitted activation curve with a large enough effect in the signal ratio in the repeat runs, not every such curve was filed as active; the % refers to the signal ratio; further: on the % scale 0 is the no-effect control and ±100 the full control effect)
Procedure, shortened: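 Phospho-H2AX Ser139 measured by HTRF (ex 320 nm; em 665 and 620 nm) after 24 hr antibody incubation. Compounds, 15 concentrations, 0.76% DMSO, were applied to CHO-K1 cells for 3hr at 37C before lysis.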

O=CC(=O)c1ccccc1
inactive: Potency [1] | outcome [2] | Potency [3] | activity change, positive = activation [4] -0.129% | Potency [5] | Potency [6] | Potency [7] | Potency [8] | Potency [9] | max response [10] 13% | Potency [11] | Potency [12] | Potency [13] | Potency [14] | Potency [15] | Potency [16]

Nc1ccc2c(c1)CN1C(=O)c3ccccc3C1=N2
active: Potency [17] 17 µM | Potency [18] 4.65 µM | Potency [6] 11.7 µM | Potency [19] 10.4 µM | Potency [10] 3.69 µM | Potency [11] 10.4 µM | Potency [12] 10.4 µM | Potency [14] 10.4 µM | Potency [15] 10.4 µM
inactive: activation [2] 0.64% [at 15.8 µM] | activity change, negative = cytotoxicity [5] -3.47% [at 15.8 µM] | activity change, negative = cytotoxic [7] 1.05% [at 15.8 µM] | viability change, negative = cytotoxic [9] -9.67% [at 15.8 µM] | activity change, negative = cytotoxic [13] -0.629% [at 15.8 µM] | activity change, negative = cytotoxicity [16] 5.64% [at 15.8 µM]

Nc1ccc(O)c([N+](=O)[O-])c1
active: activity change, positive = activation [4] 60.3%
inactive: Potency [1] | outcome [2] | Potency [17] | Potency [3] | Potency [5] | Potency [6] | Potency [7] | Potency [8] | Potency [9] | Potency [11] | Potency [12] | Potency [13] | Potency [14] | Potency [15]

CN1[C@@H]2CC(OC(=O)[C@H](CO)c3ccccc3)C[C@H]1[C@@H]1O[C@@H]12 (stereo partly specified)
inactive: Potency [1] | Potency [17] | Potency [5] | Potency [6] | Potency [7] | Potency [19] | Potency [8] | Potency [9] | max response [10] 0.652% [middle of 4 runs] | Potency [11] | Potency [12] | Potency [13] | Potency [14] | Potency [15] | Potency [16]

COc1ccc(CN(CCN(C)C)c2ccccn2)cc1
inactive: Potency [20] | Potency [17] | Potency [6] | Potency [19] | Potency [11] | Potency [12] | Potency [14] | Potency [15]

COc1ccc(OC(F)(F)F)cc1CN[C@H]1CCCN[C@H]1c1ccccc1
active: Potency [17] 113 µM | Potency [5] 54.9 µM | Potency [18] 43.6 µM | Potency [7] 54.9 µM | Potency [8] 49 µM | Potency [10] 43.6 µM | Potency [12] 54.9 µM | Potency [13] 54.9 µM | Potency [14] 49 µM | Potency [15] 49 µM
inactive: outcome [2] | Potency [6]
